Results filed as inconclusive are left out. Active and inactive are the calls of the source. Rule for the calls: active = hit-call score of the fitted dose curve at least 0.9, where 1 is the maximum; inconclusive = response in the unintended direction; inactive = score below 0.9.

Sequence of Cellular tumor antigen p53 (Homo sapiens) (P04637 whole entry, looked up): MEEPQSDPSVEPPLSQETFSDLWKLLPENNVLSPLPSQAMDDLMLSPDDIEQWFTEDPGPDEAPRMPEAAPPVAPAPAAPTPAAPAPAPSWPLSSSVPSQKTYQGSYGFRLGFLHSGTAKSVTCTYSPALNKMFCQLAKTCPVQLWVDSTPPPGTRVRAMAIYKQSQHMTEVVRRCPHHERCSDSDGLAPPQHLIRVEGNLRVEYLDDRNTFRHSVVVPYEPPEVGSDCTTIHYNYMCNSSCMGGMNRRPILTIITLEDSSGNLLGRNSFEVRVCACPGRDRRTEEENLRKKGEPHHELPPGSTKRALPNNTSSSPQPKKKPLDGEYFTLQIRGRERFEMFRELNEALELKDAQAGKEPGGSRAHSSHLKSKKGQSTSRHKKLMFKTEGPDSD

One experiment addresses Cellular tumor antigen p53 (Homo sapiens) (UniProt P04637). Kind of experiment: TOX21_p53_BLA_p3_ratio: Tox21 HCT-116 p53 Agonism Beta-lactamase Assay, Ratio, Phase 3 (AID 2283596). The procedure, abridged: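 HCT116 p53-bla cells (4000/well) given compound in DMSO (217-fold dilution) after 5 h, incubated 16 h at 37C. CCF4-AM substrate 2 h at room temperature; 460/530 nm emission ratio, gain fitted against DMSO.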
Turning to `COC1=CC=C2[C@H]3Cc4ccc(OC)c5c4[C@@]2(CCN3C)[C@H]1O5`, the result was inactive.

For `C[N+](C)(C)CCCl`, the outcome was inactive. Same read-out and setting: as for `NC(=S)c1c(Cl)cccc1Cl`, the entry is “inactive”; as for `CCCCCCC(=O)O[C@H]1CC[C@H]2[C@@H]3CC[C@H]4CC(=O)C=C(C)[C@]4(C)[C@H]3CC[C@]12C`, “inactive”. For `C1CCNCC1`, the outcome was inactive. Still for that read-out and setting: under `CC(N)Cc1ccc2c(c1)OCO2` (stereo unspecified) stands “inactive”; under `CC[N+]1(C)CCCC(OC(=O)C(O)(c2ccccc2)c2ccccc2)C1` (stereo unspecified), “inactive”; under `O=C([O-])c1ccccn1.O=C([O-])c1ccccn1.O=C([O-])c1ccccn1.[Cr+3]`, “inactive”. On the same count and under the same terms, under `Cc1ccc(Cl)c(O)c1` stands “inactive”; under `C[C@]12CC[C@H]3[C@@H](CCC4=CC(=O)CC[C@@H]43)[C@@H]1CC[C@@H]2OC(=O)CCc1ccccc1`, “inactive”. Same read-out and setting: as for `CC(C)CCC(=O)O[C@H]1CC[C@H]2[C@@H]3CCC4=CC(=O)CC[C@]4(C)[C@H]3CC[C@]12C`, the entry is “inactive”. For `C1CS1`, the outcome was inactive.

For the compound `CC(N)Cc1ccc(O)cc1` (stereo unspecified), the outcome was inactive. As to `CCCN`, the result was inactive.

For the compound `Cc1nnc(-c2ccccc2)c(=O)n1N`, the outcome was inactive. On the same count and under the same terms, under `c1cc2c(c(NC3=NCCN3)c1)CCCC2` stands “inactive”. The same measure, in the same setting: as for `CC(C)(C#N)C(C)(C)C#N`, the entry is “inactive”; as for `C=CCBr`, “inactive”; as for `CC(=O)O[C@H]1CC[C@H]2[C@@H]3CCC4=CC(=O)CCC4=C3C=C[C@]12C`, “inactive”. In the case of `CC(C)(C)C(=O)C(Cl)Cl`, the result was inactive.

Consider `O=[N+]([O-])c1cccc2cccnc12`, for which the outcome was inactive.

For `CN(C)c1ccc(N=Nc2ccccc2)cc1`, the result was inactive. On the same count and under the same terms, under `CCC1COC(Cn2cncn2)(c2ccc(Cl)cc2Cl)O1` (stereo unspecified) stands “inactive”; under `NC(=S)C(N)=S`, “inactive”. Same read-out and setting: under `CCC(=O)O[C@@](Cc1ccccc1)(c1ccccc1)[C@@H](C)CN(C)C` stands “inactive”; under `N#CC(Cl)(Cl)Cl`, “inactive”; under `C=CCN1CC[C@]23CCCC[C@H]2[C@H]1Cc1ccc(O)cc13`, “inactive”. Still for that read-out and setting: as for `Nc1ccccc1-c1ccccc1`, the entry is “inactive”; as for `CCCC[N+]1(C)[C@@H]2CC(OC(=O)[C@H](CO)c3ccccc3)C[C@H]1[C@@H]1O[C@@H]12` (stereo partly specified), “inactive”.

Tested on in the next experiment: not listed separately
The experiment can be described thus: TOX21_p53_BLA_p4_viability: Viability Assessment in the Tox21 HCT-116 p53 Agonism Beta-lactamase Assay, Phase 4 (AID 2283597).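 Note: hits lower the luminescence signal meaning cytotoxicity.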 The essentials: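 Luminescent ATP readout (CellTiter-Glo, 30 min, room temperature) in the same wells as the p53 bla ratio. HCT116 cells were treated for 16 h at 37C with DMSO-dissolved compounds.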
Take `COC1=CC=C2[C@H]3Cc4ccc(OC)c5c4[C@@]2(CCN3C)[C@H]1O5`: the compound was called inactive. Take `CCCCC1C(=O)NC(=O)N(C2CCCCC2)C1=O` (stereo unspecified): the compound was classed as inactive. Same read-out and setting: as for `NC(=S)c1c(Cl)cccc1Cl`, the entry is “inactive”. The same measure, in the same setting: as for `C1CS1`, the entry is “inactive”. For `O=C1C(=O)c2cccc3cccc1c23`, the AC50 (usually the concentration at which the activity in the assay is half-maximal) was 33 µM (active).

Turning to `O=C1CC(=O)NC(=O)N1`, the compound was classed as inactive. Turning to `CC(=O)O[C@H]1CC[C@H]2[C@@H]3CCC4=CC(=O)CCC4=C3C=C[C@]12C`, the compound was classed as inactive. On the same count and under the same terms, under `[Cl-].[Cl-].[Sn+2]` stands “inactive”.

`C=C[C@H]1CN2CC[C@H]1C[C@H]2[C@H](OC(=O)OCC)c1ccnc2ccc(OC)cc12`: the outcome was inactive.

In the case of `CN(C)c1ccc(N=Nc2ccccc2)cc1`, the outcome was inactive. `CCC(=O)O[C@@](Cc1ccccc1)(c1ccccc1)[C@@H](C)CN(C)C`: the compound was called inactive. Same read-out and setting: under `C=CCN1CC[C@]23CCCC[C@H]2[C@H]1Cc1ccc(O)cc13` stands “inactive”. The same measure, in the same setting: as for `Nc1ccccc1-c1ccccc1`, the entry is “inactive”. With `CC(=O)CC(c1ccc(Cl)cc1)c1c(O)c2ccccc2oc1=O` (stereo unspecified), the outcome was inactive.

On to `CC(C)=CCN1CC[C@]2(C)c3cc(O)ccc3C[C@H]1[C@H]2C`, for which the outcome was inactive.

The target in another experiment is Cellular tumor antigen p53 (Homo sapiens) (UniProt P04637). Kind of experiment: TOX21_p53_BLA_p5_ratio: Tox21 HCT-116 p53 Agonism Beta-lactamase Assay, Ratio, Phase 5 (AID 2283599). The procedure, abridged:
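Beta-lactamase reporter ratio (blue 460 nm over green 530 nm, 405 nm excitation) after 2 h CCF4-AM loading, in HCT-116 cells exposed 16 h at 37 C to compounds pinned at 217-fold dilution. Increases relative to DMSO baseline scored.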
As for `COC1=CC=C2[C@H]3Cc4ccc(OC)c5c4[C@@]2(CCN3C)[C@H]1O5`, the result was inactive. The same measure, in the same setting: as for `CCCCC1C(=O)NC(=O)N(C2CCCCC2)C1=O` (stereo unspecified), the entry is “inactive”; as for `NC(=S)c1c(Cl)cccc1Cl`, “inactive”. On the same count and under the same terms, under `C1CCNCC1` stands “inactive”; under `CC(N)Cc1ccc2c(c1)OCO2` (stereo unspecified), “inactive”; under `CC[N+]1(C)CCCC(OC(=O)C(O)(c2ccccc2)c2ccccc2)C1` (stereo unspecified), “inactive”. For `O=C([O-])c1ccccn1.O=C([O-])c1ccccn1.O=C([O-])c1ccccn1.[Cr+3]`, the result was inactive. For `Cc1ccc(Cl)c(O)c1`, the result was inactive. Still for that read-out and setting: as for `CC(C)CCC(=O)O[C@H]1CC[C@H]2[C@@H]3CCC4=CC(=O)CC[C@]4(C)[C@H]3CC[C@]12C`, the entry is “inactive”; as for `C1CS1`, “inactive”.

As for `CC(N)Cc1ccc(O)cc1` (stereo unspecified), the outcome was inactive. Still for that read-out and setting: under `CCCN` stands “inactive”. Same read-out and setting: under `O=C1C(=O)c2cccc3cccc1c23` stands “inactive”; under `c1cc2c(c(NC3=NCCN3)c1)CCCC2`, “inactive”. On the same count and under the same terms, under `CC(C)(C#N)C(C)(C)C#N` stands “inactive”.

As to `O=C1CC(=O)NC(=O)N1`, the result was inactive.

As for `C=CCBr`, the result was inactive. Still for that read-out and setting: under `CC(=O)O[C@H]1CC[C@H]2[C@@H]3CCC4=CC(=O)CCC4=C3C=C[C@]12C` stands “inactive”. The same measure, in the same setting: as for `CC(C)(C)C(=O)C(Cl)Cl`, the entry is “inactive”. Still for that read-out and setting: as for `C=C[C@H]1CN2CC[C@H]1C[C@H]2[C@H](OC(=O)OCC)c1ccnc2ccc(OC)cc12`, the entry is “inactive”; as for `O=[N+]([O-])c1cccc2cccnc12`, “inactive”. `CCC1COC(Cn2cncn2)(c2ccc(Cl)cc2Cl)O1` (stereo unspecified): the result was inactive. For the compound `NC(=S)C(N)=S`, the result was inactive.

Consider `CCC(=O)O[C@@](Cc1ccccc1)(c1ccccc1)[C@@H](C)CN(C)C`, for which the result was inactive. With `Nc1ccccc1-c1ccccc1`, the result was inactive. Regarding `CCCC[N+]1(C)[C@@H]2CC(OC(=O)[C@H](CO)c3ccccc3)C[C@H]1[C@@H]1O[C@@H]12` (stereo partly specified), the outcome was inactive.

`CC(C)=CCN1CC[C@]2(C)c3cc(O)ccc3C[C@H]1[C@H]2C`: the outcome was inactive.
